# Data as given in PubChem BioAssay AID485270 (The Scripps Research Institute Molecular Screening Center, 2010).
# Among all 330,000 compounds or so, about 5,800 (1.8%) were called active. This excerpt belongs to a sample that is enriched for actives. Unmarked numbers belong to inactive results. No stated cut-off is given here; in the data, active means inhibition mostly above about 38% (no sharp cut-off); inactive means mostly below about 40%.
# Molecular target: Orexin/Hypocretin receptor type 1 (Homo sapiens) (UniProt O43613)
# Assay: antagonists of human orexin 1 receptor (OX1R) (AID 485270);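 further: 0% = agonist challenge alone and 100% = reference antagonist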
# Settings: OX1R-expressing cells, FRET antagonist read-out; at 6.6 µM; stronger effect = higher value
# Chain of Orexin/Hypocretin receptor type 1 (Homo sapiens) (O43613 whole entry, looked up): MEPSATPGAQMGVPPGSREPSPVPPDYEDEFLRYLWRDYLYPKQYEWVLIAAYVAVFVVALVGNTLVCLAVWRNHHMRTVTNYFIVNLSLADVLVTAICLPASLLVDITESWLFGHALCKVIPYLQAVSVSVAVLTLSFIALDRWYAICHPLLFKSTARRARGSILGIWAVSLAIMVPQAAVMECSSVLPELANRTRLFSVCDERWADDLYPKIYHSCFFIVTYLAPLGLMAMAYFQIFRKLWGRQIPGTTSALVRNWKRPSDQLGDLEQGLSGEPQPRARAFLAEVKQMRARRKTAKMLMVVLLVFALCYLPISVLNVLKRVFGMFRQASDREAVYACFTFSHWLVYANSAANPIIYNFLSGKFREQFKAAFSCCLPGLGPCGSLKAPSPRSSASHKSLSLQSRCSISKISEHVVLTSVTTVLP
row,Compound,inhibition
1,CC(=O)N1c2ccc(S(=O)(=O)N3CCCC(C(=O)Nc4cccc(Cl)c4)C3)cc2CC1C (centres undefined),2.16%
2,CCc1cccc2c(=O)c(C(=O)NCCCOC)c[nH]c12,21.4%
3,CCOc1cc(/C=N/NC(=O)c2cccc(S(=O)(=O)N3CCOCC3)c2)ccc1OCC(=O)N(C)C,10%
4,CCOc1ccc(CCNC(=O)C(CC)n2nc(C)n3c(cc4sccc43)c2=O)cc1OCC (centres undefined),92.1% (active)
5,Cn1cccc1C(=O)OCC(=O)c1ccc(Br)s1,5.79%
6,Cc1ccc2cccc(O)c2[n+]1[O-],53.1% (active)
7,Cc1ccc(N(CC(=O)Nc2cc(C)cc(C)c2)S(=O)(=O)c2cccc3nonc23)cc1,46.5% (active)
8,O=C(C1CC1)N1N=C2CCCCC2C1(O)C(F)(F)F (centres undefined),5.9%
9,Cc1ccc(NC(=O)C2CCC(C(C)(C)C)CC2)cc1S(=O)(=O)N1CCOCC1 (centres undefined),13.3%
10,COC(=O)c1cccc(NC(=O)c2cccc(N3C(=O)CCC3=O)c2)c1,4.2%
11,O=C(Nc1ccccc1)c1ccc2nsnc2c1,41.3% (active)
12,COc1cccc(CC2(CO)CCCN(CC3=Cc4cc(OC)ccc4OC3)C2)c1 (centres undefined),25.7%
13,CC(C)OCCCNc1ncnc2c1[nH]c1ccc(F)cc12,64.8% (active)
14,CC(CNC(=O)Cn1cnc2c(OCc3ccccc3)ncnc21)c1ccccc1 (centres undefined),3.56%
15,CC(OC(=O)c1c(F)cccc1F)C(=O)NCCC1=CCCCC1 (centres undefined),6.17%
16,N#Cc1c(NCCO)ccc([N+](=O)[O-])c1NCCO,49.8% (active)
17,Cc1cc(NC(=O)COc2ccc([N+](=O)[O-])cc2)no1,3.47%
18,O=C(C1CCCN(S(=O)(=O)c2ccc([N+](=O)[O-])cc2)C1)N1CCCCC1 (centres undefined),66.7% (active)
19,O=[N+]([O-])c1ncc(Br)cc1Nc1ccccc1,54.1% (active)
20,O=C(CNC(=O)c1n[nH]c2ccccc12)Nc1cc(Cl)ccc1Cl,11.3%
21,C=CC[C@H](CC(=O)NCCO)C(=O)N[C@@H](COC(=O)[C@@H](CC=C)Cc1ccc(F)cc1)Cc1c[nH]c2ccccc12,5.23%

row,Compound,inhibition
1,Cc1ccc(C(=O)OCC(=O)N2CCCCCC2)cc1S(=O)(=O)N1CCOCC1,24.3%
2,CC(=O)Nc1ccc(S(=O)(=O)N2CCN(c3ccc([N+](=O)[O-])c(NCCN4CCOCC4)c3)CC2)cc1,24.8%
3,O=C(Nc1ccccc1C(=O)Nc1ccncc1)c1ccc([N+](=O)[O-])cc1,16.2%
4,O=C(NCCN1CCOCC1)c1cc(-c2cccs2)nc2ccccc12,18.8%
5,CCC(=C/c1sc2ccc3ccccc3c2[n+]1C)/C=C1\Sc2ccc3ccccc3c2N1C,42.8% (active)
6,O=C(CCN1CCCCC1)N=Nc1c(O)[nH]c2ccccc12,22.5%
7,CCN([C@H](CO)C(C)C)S(=O)(=O)c1ccccc1Br,8.87%
8,COc1ccc(NC(=O)C2CCCN(S(=O)(=O)c3cccc4cccnc34)C2)cc1OC (centres undefined),22.1%
9,O=C(OCC(=O)N1CCCCCC1)c1ccc(Br)c(S(=O)(=O)N2CCOCC2)c1,7.11%
10,Cc1ccc(NS(=O)(=O)c2c(C)[nH]c(C)c2C(=O)N2CCCCC2)c(C)c1,21.7%
11,CCC(=O)N(Cc1cc2cc(OC)ccc2[nH]c1=O)c1ccccc1C,4.09%
12,COC(=O)N/N=C/c1c[n+]([O-])c2ccccc2[n+]1[O-],101% (active)
13,Cc1cccc(NC(=O)NC(=S)NC(=O)c2ccccc2)c1,39.1%
14,COc1cc2ccccc2cc1C(=O)Nc1ccc(N2CCOCC2)cc1,63.5% (active)
15,COC(=O)c1ccc(CNC(=O)c2ccc(S(=O)(=O)N3CCCCCC3)cc2)cc1,13.9%
16,CC(C)n1cnc2c(NCc3ccccc3)cc(N[C@@H](CO)Cc3ccccc3)cc21,33.2%
17,Cc1scc(C(=O)NNC(=S)NCc2ccccc2)c1C,11.1%
18,CC(=O)NC(CC(=O)Nc1ccc(S(=O)(=O)N2CCOCC2)cc1)c1ccccc1 (centres undefined),6.07%
19,CC(=O)c1ccc(NC(=O)C2CCCN2S(=O)(=O)c2cccs2)cc1 (centres undefined),12%
20,O=[N+]([O-])c1ccc(NCCCO)c(C(F)(F)F)c1,28.9%
21,CCOC(=O)c1c(NC(=O)C2CCN(S(=O)(=O)c3ccc(Cl)cc3)CC2)sc2c1CCCC2,6.08%

row,Compound,inhibition
1,COc1ccc(CN(Cc2ccc(OC)cc2)C(=O)c2cccs2)cc1,5.1%
2,CC[C@]12c3[nH]c4cc(CCC(=O)N(C)C)ccc4c3CCN1C(=O)[C@@H](CC(=O)NCCCN(C)C)C[C@@H]2C(=O)N1CCN(C(=O)c2ccco2)CC1,-2.47%
3,O=C(NC(=S)Nc1ccc(Br)cc1F)C1CCCCC1,4.65%
4,Nc1nc(COC(=O)CCC(=O)c2ccc(Cl)cc2)nc(Nc2ccccc2)n1,37.4% (active)
5,COCc1ccc(C(=O)NC2CC(C)(C)Cc3c2cnn3-c2ccc(C)cc2)o1 (centres undefined),34.1%
6,O=C(NC(Cc1c[nH]c2ccccc12)C(=O)N/N=C/c1ccc(Br)cc1)c1cccs1 (centres undefined),68.7% (active)
7,CC(C)(C)NS(=O)(=O)NC(=O)C1=C(N2CCCC2)COC1=O,-2.54%
8,CN(CC(=O)Nc1cccc2c1CCCC2)S(=O)(=O)c1ccc(Cl)cc1,3.84%
9,O=C(Nc1ccccc1F)c1ccc(Cn2cc(Br)cn2)cc1,8.12%
10,CCN(CC)c1ccc(NC(=O)c2ccc(Cl)nc2)cc1,17.1%
11,CC(=O)c1ccc2c(c1)OCCOCCOc1ccc(C(C)=O)cc1OCCOCCO2,0.66%
12,CC(C)(C)OC(=O)C1=C(CO)CS[C@@H]2[C@H](NC(=O)Cc3ccccc3)C(=O)N12,17.7%
13,CC(NC(=O)COC(=O)CCC(=O)c1ccc(Cl)cc1)c1ccccc1 (centres undefined),10.1%
14,CSc1ccccc1OCc1cc(C(=O)N2C[C@H]3CC[C@H]2C3)no1,38.3%
15,CCN(CC)C(=O)[C@H]1C[C@H](CC(=O)NCC23CC4CC(CC(C4)C2)C3)C(=O)N2CCc3c([nH]c4cc(CCC(=O)N(C)C)ccc34)[C@]12C,5.23%
16,O=C(/C=C/c1ccco1)Nc1ccc(Oc2ccccc2)cc1,62.7%
17,Cc1cc(-c2ccc(C)c(S(=O)(=O)NCCCN(Cc3ccccc3)C(C)C)c2)on1,22.4%
18,Cc1ccc2c(c1)c1ncn(CCC3=CCCCC3)c(=O)c1n2C,18.4%
19,CC(=O)c1c(C)[nH]c(C(=O)COC(=O)c2cccs2)c1C,15%
20,COc1ccc(OC)c(NC(=O)COC(=O)Cc2ccsc2)c1,5.5%
21,CCOc1ccccc1OCC(=O)Nc1ccccc1C(=O)NC1CC1,9.29%

row,Compound,inhibition
1,CCOCCCNC(=O)c1cc2c(=O)n3ccccc3nc2s1,32.8%
2,Cc1cc(OCCCC(=O)NCCN2C(=O)S/C(=C\c3cccnc3)C2=O)ccc1Cl,97.5% (active)
3,O=C(Nc1ccc2ccccc2c1)Nc1ccc2snnc2c1,60.2% (active)
4,CC(=O)NC(Cc1c[nH]c2ccccc12)C(=O)O (centres undefined),11.3%
5,CC(C)CC1(C)NC(=O)N(CC(=O)Nc2ccc3c(c2)OCCO3)C1=O (centres undefined),5.05%
6,O=C(COC(=O)c1cc[n+]([O-])cc1)Nc1ccc(Cl)c(C(F)(F)F)c1,8.49%
7,Cc1ccc(F)cc1NC(=O)CSCc1c(C)noc1C,-1.27%
8,N/C(=N\OC(=O)c1ccc([N+](=O)[O-])cc1)c1ccccn1,53.4%
9,C#CCOCCOCCOCCNc1nc(N2CCN(C(=O)[C@H](CO)n3cc([C@@H](N)C(C)C)nn3)CC2)nc(N2CCN(C(=O)[C@H](CCC(=O)O)n3cc([C@@H](N)[C@H](C)CC)nn3)CC2)n1,3.25%
10,CCc1ccc(C(=O)N2CCN(S(=O)(=O)c3sc(C(=O)O)c(C)c3C(=O)O)CC2)cc1,0.64%
11,CCOC(=O)[C@H]1[C@H]2COc3ccccc3[C@@H]2N2C(=O)CN(Cc3ccccc3)C(=O)[C@@]12C,11.5%
12,CCOC(=O)C1CCCN(C(=O)CSc2nnc3nc(C)cc(C)n23)C1 (centres undefined),0.28%
13,CC1CCCCC1NC(=O)CCS(=O)(=O)c1cccc2nonc12 (centres undefined),57.3% (active)
14,COc1cc(S(=O)(=O)N2CCN(C(=O)C3CC3)CC2)ccc1NC(C)=O,10.5%
15,CCOC(=O)c1c(C)nc2c(c1C)c(=O)oc1ccccc12,4%
16,CC(C)(C)OC(=O)C[C@@H]1C/C=C\C[C@H](CC(=O)N[C@@H](CO)Cc2ccccc2)C(=O)N[C@H](Cc2ccccc2)COC1=O,4%
17,Cc1ccc(NC(=O)C2CCCN2S(=O)(=O)c2cccc3cccnc23)c(C)c1 (centres undefined),21.6%
18,O=C(O)c1ccc(NS(=O)(=O)c2cccc3nsnc23)cc1,27.3%
19,Cc1nc(C)c(-c2nnc(-c3cccc(S(=O)(=O)N(C)C)c3)o2)cc1C(=O)NN,1.5%
20,C[C@H](NC(=O)c1ccccc1Cl)C(=O)OCC(=O)N1CCN(c2ccccc2)CC1,3.17%
21,O=C(Oc1ccccc1C(=S)N1CCCCC1)c1cc([N+](=O)[O-])cc([N+](=O)[O-])c1,123% (active)
